Consider 21 compounds from PubChem BioAssay (NCI).

The structures appear in SMILES notation. Values joined by “and” are separate entries in the source; they are usually repeats but may differ in a detail not shown here. Identical values can stand only once. About 79,000 compounds went through this panel and 15% of them were active in at least one assay; those are over-represented in the sample as a whole. Values without a mark were called inactive. Active and inactive are the calls of the source. Cut-off read from the data, not from the text of the source: active = growth inhibition above about 70%; inactive = the rest.

Test [1] is described as follows: NCI Yeast Anticancer Drug Screen. Data for the rad50 strain (AID 155).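 Note: 0% = growth of vehicle-only cultures of the same strain.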 The conditions noted are these: S. cerevisiae rad50 strain growth inhibition; at 50.0 µM; hits give high values. An outline of the steps: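 Yeast carrying a defined DNA repair defect were exposed to test compounds, and growth was compared with vehicle-treated controls to give percent inhibition.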

A short description of test [2]: NCI Yeast Anticancer Drug Screen. Data for the mec2-1 strain (AID 157). The conditions noted are these: S. cerevisiae mec2-1 strain, at 50.0 µM, hits give high values. An outline of the steps: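 Yeast mec2-1 mutant treated with compound. Readout: growth inhibition vs vehicle controls.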
Test [3] is described as follows: NCI Yeast Anticancer Drug Screen. Data for the sgs1 mgt1 strain (AID 161).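 Note: 0% = growth of cultures given vehicle only.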 The conditions noted are these: S. cerevisiae sgs1 mgt1 strain, at 50.0 µM, hits give high values. Put shortly: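 Genetically altered yeast, compound exposure, growth inhibition relative to vehicle.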
Test [4] is described as follows: NCI Yeast Anticancer Drug Screen. Data for the cln2 rad14 strain (AID 165).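 Note: 0% = growth equal to vehicle treated cultures.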 The conditions noted are these: S. cerevisiae cln2 rad14 strain, at 50.0 µM, hits give high values. An outline of the steps: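 cln2 rad14 yeast strain; compound exposure; growth inhibition read vs vehicle controls.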
Test [5] in a line: NCI Yeast Anticancer Drug Screen. Data for the bub3 strain (AID 167). The conditions noted are these: S. cerevisiae bub3 mutant strain, at 50.0 µM, hits give high values. An outline of the steps: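 Compounds were applied to a genetically altered yeast strain carrying a cell-cycle control defect. Growth inhibition was scored against vehicle-treated controls.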
Test [6] is described as follows: NCI Yeast Anticancer Drug Screen. Data for the mlh1 rad18 strain (AID 175). The conditions noted are these: S. cerevisiae mlh1 rad18 strain growth inhibition; at 50.0 µM; hits give high values. An outline of the steps: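 Yeast w/ defined DNA-repair lesions; compound exposure; growth vs vehicle controls → % inhibition.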

As to `CC(=O)OC1CCC2(C)C(=CC=C3C4CCC(=O)C4(C)CCC32)C1` (stereo unspecified), the growth inhibition was 5.85% and 8.55% in test [1]; 44.6% and 36.8% in test [2]; -5.15% and 3.5% in test [3]; 3% and 2.9% in test [4]; 35.1% and 34.3% in test [5]; 22.5% and 10.2% in test [6].

Consider `CCOC(=O)C1Oc2ccc([N+](=O)[O-])c3c2C1(O)CCC3` (stereo unspecified), for which the growth inhibition in test [1] is 7.2%; in test [2] it was 1.3%; in test [3], 5.8%; in test [4], 26.6%; in test [5], -8.8%; in test [6] it was -6.65%.

Consider `CC1(C)CN1C1=C(Br)C(=O)C(N2CC2(C)C)=C(Br)C1=O`, for which the growth inhibition in test [1] was 18.8%; in test [2], 0.9%; in test [3], 7.75%; in test [4], 9.9%; in test [5], -0.65%; in test [6], 30.1%.

For `[Cl][Hg][c]1ccccc1N=Nc1ccccc1I`, the growth inhibition is 99.2% (active) in test [1]; 98.8% (active) in test [2]; 99.2% (active) in test [3]; 98.8% (active) in test [4]; 99.3% (active) in test [5]; 99.2% (active) in test [6].

As for `CNC(Cc1ccccc1)c1ccc(OC)cc1` (stereo unspecified), the growth inhibition in test [1] is 27.1%; in test [2], 17.2%; in test [3], 32.3%; in test [4] it was 5.75%; in test [5], 34.6%; in test [6] it was 35.6%.

On to `CC(Cl)CC(=O)OCC1CCCN2CCCCC12` (stereo unspecified), for which the growth inhibition in test [1] was 55.1%; in test [2] it was 33.3%; in test [3] it was 23.6%; in test [4], 41.8%; in test [5] it was 45.4%; in test [6], 39.5%.

With `CCOP(=O)(OCC)C(C)(C)OC(=O)NC(F)(F)F`, the growth inhibition is -18.7% in test [1]; -15.2% in test [2]; -2.25% in test [3]; 5.25% in test [4]; -10.1% in test [5]; 3% in test [6].

On to `O=[As](O)(O)c1ccccc1Cl`, for which the growth inhibition in test [1] was 14.1%; in test [2], -13.4%; in test [3], -32.1%; in test [4], 4.55%; in test [5] it was 3.2%; in test [6] it was 16.6%.

On to `O=C1SCCC1CO` (stereo unspecified), for which the growth inhibition in test [1] was -8.65%; in test [2], 3.9%; in test [3], -6.8%; in test [4], -3.15%; in test [5], -2.3%; in test [6], -8.45%.

`CC1(C)OCC(C2NC2C2COC(C)(C)O2)O1` (stereo unspecified): the growth inhibition is -4.55% in test [1]; -6.85% in test [2]; -11.1% in test [3]; -40.4% in test [4]; -10.9% in test [5]; 6.5% in test [6].

For `CC(O)C[N+](=O)[O-]` (stereo unspecified), the growth inhibition in test [1] is 5.35%; in test [2], 8.65%; in test [3], -4.6%; in test [4] it was -23%; in test [5], 8.5%; in test [6], 4.8%.

As to `[CH3][Sb]([CH3])([CH3])([O]C(=O)C(Cl)Cl)[O]C(=O)C(Cl)Cl`, the growth inhibition in test [1] is 10.1%; in test [2] it was -7.15%; in test [3] it was 15.3%; in test [4], -22.6%; in test [5] it was -1.7%; in test [6], 2.9%.

On to `C1CC2OC2CC1C1CO1` (stereo unspecified), for which the growth inhibition is -0.4% in test [1]; -3% in test [2]; 4.7% in test [3]; -8.4% in test [4]; -17.1% in test [5]; -17.9% in test [6].

In the case of `COC(=O)c1ccccc1NP(=O)(O)Oc1ccccc1` (tested in a mixture with another compound), the growth inhibition in test [1] was 9.7%; in test [2], -4.05%; in test [3] it was 11.5%; in test [4], -32.5%; in test [5] it was -2.7%; in test [6], -11.9%.

In the case of `O=[N+]([O-])c1ccc(/C=C/C=C\c2ccc(S(=O)(=O)F)cc2Cl)cc1`, the growth inhibition in test [1] is 2.55%; in test [2] it was 25.2%; in test [3], 16%; in test [4], 1.85%; in test [5], 10.2%; in test [6], 16.3%.

Regarding `Nc1ccc(C(=O)O)c(C(=O)O)c1`, the growth inhibition in test [1] was -10.5%; in test [2], -6.8%; in test [3], 1.35%; in test [4] it was -32%; in test [5], -13.9%; in test [6], -7.05%.

Consider `C[N+]1(CC2CC2)C2CC(OC(=O)C(CO)c3ccccc3)CC1C1OC12` (stereo unspecified), for which the growth inhibition in test [1] is 11.1%; in test [2] it was 23.9%; in test [3] it was 10.7%; in test [4], 9.55%; in test [5], -0.6%; in test [6] it was -33.5%.

Consider `O=C(O)c1ccccc1.O=C(O)c1ccccc1.O=C(O)c1ccccc1.O=C(O)c1ccccc1.[Cu].[Cu]`, for which the growth inhibition was 17.4% in test [1]; -10% in test [2]; 10.8% in test [3]; 3.85% in test [4]; 1.85% in test [5]; 17.1% in test [6].

Regarding `N[C@H](Cc1ccc2oc3cc(=O)c4ccccc4c-3nc2c1)C(=O)O`, the growth inhibition is 20.8% in test [1]; 33.4% in test [2]; 24.7% in test [3]; 15.1% in test [4]; 35.5% in test [5]; 39.2% in test [6].

On to `NCC(O)c1ccc2c(c1)OCO2` (stereo unspecified), for which the growth inhibition was -48.8% in test [1]; -12.7% in test [2]; -11.3% in test [3]; -31.4% in test [4]; -1.4% in test [5]; -8.65% in test [6].

Regarding `[CH3][Sn]([c]1ccccc1)[c]1ccccc1`, the growth inhibition in test [1] is -4.15%; in test [2], 2.5%; in test [3], 2.45%; in test [4], -11%; in test [5], 1.2%; in test [6], -21.4%.
